For assay [1], the system named is Plasmodium falciparum Sir2 (PF13_0152, Sir2A). The assay is described as follows: Plasmodium falciparum Sir2A binding compounds – biochemical, small-molecule microarray, 635 nm fluorescence, primary screen (AID 1098).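 Note: score merges spot fluorescence intensity with its signal-to-noise ratio.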 The note with it: fluorescence 635 nm, higher = more signal.
Assay [2] in a line: probe aDKK1 binding to arrayed compounds – biochemical, biotinylated probe, 635/667 nm fluorescence, primary screen (AID 1099).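 Note: score merges 667nm spot fluorescence with signal to noise across triplicate slides.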 The settings on record: small-molecule microarray, higher = more signal.
Assay [3] can be described thus: probe aCHRDL2 binding to arrayed compounds – biochemical, biotinylated probe, 635/667 nm fluorescence, primary screen (AID 1100). The note with it: small-molecule microarray, higher = more signal.
Assay [4] can be described thus: change in splice reporter luminescence, either direction, cell-based, HEK293, spliceosome inhibition project, primary screen (AID 1101).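 Note: HEK293 cells carrying a splicing-competent luciferase reporter gene; test concentration not given here.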 The settings on record: HEK293 splicing luciferase reporter, 24 h, higher = more signal, called active from +8 up or from −8 down.
In assay [5] the target is Fibroblast growth factor 10 (Homo sapiens) (UniProt O15520). As to the kind of experiment: compounds binding fibroblast growth factor 10 – biochemical, small-molecule microarray, 635 nm fluorescence, primary screen (AID 1102). The settings on record: FGF10 binding, fluorescence 635 nm, higher = more signal.
Chain of Fibroblast growth factor 10 (Homo sapiens) (O15520 whole entry, looked up): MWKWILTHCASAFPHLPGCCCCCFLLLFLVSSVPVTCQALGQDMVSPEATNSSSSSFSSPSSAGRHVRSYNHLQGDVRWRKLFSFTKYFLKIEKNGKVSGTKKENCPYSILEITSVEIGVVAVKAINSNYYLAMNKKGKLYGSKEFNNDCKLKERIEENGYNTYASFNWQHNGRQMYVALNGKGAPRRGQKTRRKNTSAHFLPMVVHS
For assay [6], the system named is glycogen synthase kinase-3 (GSK3A per assay name; protocol says GSK3B). The assay is described as follows: compounds binding glycogen synthase kinase-3 – biochemical, small-molecule microarray, 635 nm fluorescence, GSK3A, primary screen (AID 1103). Note: the record names both GSK3A and GSK3B. The note with it: fluorescence 635 nm, higher = more signal.
Assay [7] has as its target Epidermal growth factor receptor (Homo sapiens) (UniProt P00533). As to the kind of experiment: compounds binding epidermal growth factor receptor – biochemical, small-molecule microarray, 635 nm fluorescence, primary screen (AID 1104).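 Note: score merges 667 nm emission intensity with spot signal to noise over triplicate slides.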 The settings on record: EGFR binding, higher = more signal.
For assay [8], the target named is Follistatin-related protein 3 (Homo sapiens) (UniProt O95633). As to the kind of experiment: compounds binding follistatin-related protein 3 – biochemical, small-molecule microarray, 635 nm fluorescence, primary screen (AID 1105).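 Note: score merges emission near 667 nm and signal to noise per printed spot across three slides.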 The settings on record: FSTL3 binding, higher = more signal.
Chain of Follistatin-related protein 3 (Homo sapiens) (O95633 whole entry, looked up): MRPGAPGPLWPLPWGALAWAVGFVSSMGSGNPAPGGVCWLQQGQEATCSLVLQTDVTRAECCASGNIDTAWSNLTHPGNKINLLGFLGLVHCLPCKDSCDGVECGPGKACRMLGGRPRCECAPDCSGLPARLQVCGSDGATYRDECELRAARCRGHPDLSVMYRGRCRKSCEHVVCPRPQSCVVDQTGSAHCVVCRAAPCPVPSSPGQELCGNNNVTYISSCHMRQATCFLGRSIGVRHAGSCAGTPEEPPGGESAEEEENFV
The target of assay [9] is Dickkopf-related protein 1 (Homo sapiens) (UniProt O94907). As to the kind of experiment: small molecules binding DKK1 protein – biochemical, small-molecule microarray, 635 nm fluorescence scan, primary screen (AID 1106).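 Note: score merges emission near 667 nm with signal to noise over three replicate slides.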 The note with it: higher = more signal.
Chain of Dickkopf-related protein 1 (Homo sapiens) (O94907 whole entry, looked up): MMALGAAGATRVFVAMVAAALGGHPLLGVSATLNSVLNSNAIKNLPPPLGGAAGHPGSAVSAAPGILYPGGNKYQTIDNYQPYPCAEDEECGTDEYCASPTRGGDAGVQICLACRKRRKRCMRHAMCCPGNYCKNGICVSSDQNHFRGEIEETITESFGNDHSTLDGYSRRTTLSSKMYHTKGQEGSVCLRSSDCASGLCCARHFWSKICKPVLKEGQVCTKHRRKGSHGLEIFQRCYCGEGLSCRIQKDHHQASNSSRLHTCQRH
Assay [10] deals with Inhibin beta A chain (activin A). The assay is described as follows: small molecules binding activin A – biochemical, small-molecule microarray, 635 nm fluorescence scan, primary screen (AID 1107).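 Note: mouse activin A protein probed at 4.33 µg/mL on printed slides; score merges bound-protein fluorescence near 667 nm with spot signal-to-noise.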 The note with it: INHBA, higher = more signal.
Assay [11] relates to Human papillomavirus type 1a protein E7 (residues 44-93). As to the kind of experiment: small molecules binding HPV E7 44-93 – biochemical, small-molecule microarray, residues 44-93, 635 nm fluorescence, primary screen (AID 1108).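 Note: E7 fragment applied at 1 µg/mL in TBST for 1 h at 4 C; score combines spot fluorescence with its signal to noise ratio.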 The settings on record: fluorescence 635 nm, higher = more signal.
Assay [12] can be described thus: hepatitis C replication reporter changes, two-sided – Huh7 cells, luciferase reporter, HCV replication inhibitor project, primary screen (AID 1109).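 Note: huh7 hepatoma cells harbouring a luciferase neomycin HCV replicon reporter; luciferase luminescence as measure of HCV replicon replication; test concentration not given here.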 The note with it: Huh7 HCV replicon luciferase reporter, 48 h; higher = more signal.
Assay [13] concerns the target Left-right determination factor 2 (Homo sapiens) (UniProt O00292). The assay is described as follows: small molecules binding LEFTY2 protein – biochemical, small-molecule microarray, 635 nm fluorescence scan, primary screen (AID 1110). The settings on record: higher = more signal.
For assay [14], the target named is Calmodulin-1 (Homo sapiens) (UniProt P0DP23). The assay is described as follows: small molecules binding calmodulin-1 with EGTA – biochemical, small-molecule microarray, Cy5-labelled CALM1, profiling panel (AID 1111).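 Note: labelled calmodulin applied in Tris saline Tween buffer holding calcium plus EGTA and DTT.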 The settings on record: Cy5-CALM1 binding fluorescence, higher = more signal.
Assay [15] has the same target. The assay is described as follows: small molecules binding Ca-loaded calmodulin-1 – biochemical, small-molecule microarray, Cy5-labelled CALM1, plus calcium, artefact control for SMM control-protein annotation, profiling panel (AID 1112).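 Note: score merges spot fluorescence with signal to noise from triplicate slides.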 The note with it: Cy5-CALM1 binding fluorescence, higher = more signal.
Assay [16] is described as follows: probe aWnt5a binding to arrayed compounds – biochemical, biotinylated probe, 635/667 nm fluorescence, primary screen (AID 1113).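 Note: score merges 667 nm fluorescence intensity with signal-to-noise per printed feature.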 The settings on record: small-molecule microarray, higher = more signal.
Assay [17] in a line: probe aShh binding to arrayed compounds – biochemical, biotinylated probe, 635/667 nm fluorescence, primary screen (AID 1114).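 Note: probe is biotin-labelled aShh protein from a stem cell growth factor screen; measures binding of labelled protein to compounds printed on the slide; score merges feature fluorescence at 667 nm with signal-to-noise.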 The note with it: small-molecule microarray, higher = more signal.
Assay [18] is described as follows: probe aNog binding to arrayed compounds – biochemical, biotinylated probe, 635/667 nm fluorescence, primary screen (AID 1115).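 Note: probe is biotinylated aNog protein used at 0.15 µg/mL for 1 h at 4 C; z-score combines 667 nm fluorescence of each spot with its signal to noise.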 The note with it: small-molecule microarray, higher = more signal.
For assay [19], the target named is Torsin-1A-interacting protein 1 (Homo sapiens) (UniProt Q5JTV8). The assay is described as follows: compound microarray binding of lysate hLAP1 – cell lysate, small-molecule microarray, COS7 lysate, 635/667 nm fluorescence, primary screen (AID 1116). The note with it: 635 nm fluorescence, higher = more signal.
Chain of Torsin-1A-interacting protein 1 (Homo sapiens) (Q5JTV8 whole entry, looked up): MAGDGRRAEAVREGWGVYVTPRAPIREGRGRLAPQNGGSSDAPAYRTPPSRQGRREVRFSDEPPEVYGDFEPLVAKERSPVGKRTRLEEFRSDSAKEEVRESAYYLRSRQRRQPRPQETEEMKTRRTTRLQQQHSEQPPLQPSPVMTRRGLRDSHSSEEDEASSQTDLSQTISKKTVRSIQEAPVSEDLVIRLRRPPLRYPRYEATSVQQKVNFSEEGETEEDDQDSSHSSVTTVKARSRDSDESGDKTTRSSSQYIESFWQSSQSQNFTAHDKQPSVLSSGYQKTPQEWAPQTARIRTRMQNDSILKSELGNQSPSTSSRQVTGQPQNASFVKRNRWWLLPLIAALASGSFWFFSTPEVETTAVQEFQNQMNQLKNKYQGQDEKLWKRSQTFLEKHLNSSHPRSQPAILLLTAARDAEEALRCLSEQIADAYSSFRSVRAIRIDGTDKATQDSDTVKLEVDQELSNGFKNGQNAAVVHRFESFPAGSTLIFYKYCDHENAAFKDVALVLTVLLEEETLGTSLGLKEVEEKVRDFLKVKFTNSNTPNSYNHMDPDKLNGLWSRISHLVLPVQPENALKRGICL
Assay [20] concerns the target Alpha-bungarotoxin (Bungarus multicinctus) (UniProt P60615). The assay is described as follows: compounds binding labelled alpha-BTX control protein – biochemical, small-molecule microarray, Alexa647 label, 635/667 nm fluorescence, artefact control for SMM control protein annotation, profiling panel (AID 1117). The settings on record: alpha-BTX-A647 binding fluorescence, higher = more signal.

Active and inactive are the calls of the source.

Chain of Alpha-bungarotoxin (Bungarus multicinctus) (P60615 whole entry, looked up): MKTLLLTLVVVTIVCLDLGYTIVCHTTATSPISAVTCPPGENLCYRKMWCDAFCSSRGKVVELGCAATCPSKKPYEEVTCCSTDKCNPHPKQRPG
Chain of Epidermal growth factor receptor (Homo sapiens) (P00533 whole entry, looked up): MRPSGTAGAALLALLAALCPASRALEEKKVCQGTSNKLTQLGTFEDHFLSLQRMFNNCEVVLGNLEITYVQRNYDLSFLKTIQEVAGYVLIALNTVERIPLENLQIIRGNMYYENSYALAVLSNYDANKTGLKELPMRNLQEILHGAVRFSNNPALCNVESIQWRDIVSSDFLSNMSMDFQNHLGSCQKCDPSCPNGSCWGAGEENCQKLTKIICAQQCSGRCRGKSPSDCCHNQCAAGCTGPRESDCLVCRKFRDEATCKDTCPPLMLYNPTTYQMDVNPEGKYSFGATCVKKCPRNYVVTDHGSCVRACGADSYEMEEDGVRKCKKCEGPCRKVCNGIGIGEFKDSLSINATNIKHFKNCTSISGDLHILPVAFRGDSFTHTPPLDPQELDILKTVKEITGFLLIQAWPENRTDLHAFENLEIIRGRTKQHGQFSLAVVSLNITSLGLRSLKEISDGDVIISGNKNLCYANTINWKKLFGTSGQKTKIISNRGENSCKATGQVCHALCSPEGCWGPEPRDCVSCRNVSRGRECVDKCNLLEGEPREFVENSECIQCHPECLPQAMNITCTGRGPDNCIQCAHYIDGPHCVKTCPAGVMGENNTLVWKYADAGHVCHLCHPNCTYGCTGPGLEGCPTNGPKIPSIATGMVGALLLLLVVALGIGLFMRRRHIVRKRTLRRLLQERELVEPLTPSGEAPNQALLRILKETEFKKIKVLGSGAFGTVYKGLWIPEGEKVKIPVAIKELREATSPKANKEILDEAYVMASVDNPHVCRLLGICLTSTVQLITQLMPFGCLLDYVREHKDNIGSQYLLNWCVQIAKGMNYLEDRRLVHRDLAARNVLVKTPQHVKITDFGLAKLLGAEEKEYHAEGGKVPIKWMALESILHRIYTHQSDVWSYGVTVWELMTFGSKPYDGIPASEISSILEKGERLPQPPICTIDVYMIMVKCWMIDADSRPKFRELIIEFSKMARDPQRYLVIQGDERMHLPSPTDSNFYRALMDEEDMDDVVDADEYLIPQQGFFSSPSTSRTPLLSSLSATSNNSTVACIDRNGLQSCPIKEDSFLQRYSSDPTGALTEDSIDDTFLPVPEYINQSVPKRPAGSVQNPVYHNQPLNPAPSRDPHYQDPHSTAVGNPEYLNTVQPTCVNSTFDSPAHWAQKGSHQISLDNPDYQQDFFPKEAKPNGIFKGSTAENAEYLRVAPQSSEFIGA
Chain of Left-right determination factor 2 (Homo sapiens) (O00292 whole entry, looked up): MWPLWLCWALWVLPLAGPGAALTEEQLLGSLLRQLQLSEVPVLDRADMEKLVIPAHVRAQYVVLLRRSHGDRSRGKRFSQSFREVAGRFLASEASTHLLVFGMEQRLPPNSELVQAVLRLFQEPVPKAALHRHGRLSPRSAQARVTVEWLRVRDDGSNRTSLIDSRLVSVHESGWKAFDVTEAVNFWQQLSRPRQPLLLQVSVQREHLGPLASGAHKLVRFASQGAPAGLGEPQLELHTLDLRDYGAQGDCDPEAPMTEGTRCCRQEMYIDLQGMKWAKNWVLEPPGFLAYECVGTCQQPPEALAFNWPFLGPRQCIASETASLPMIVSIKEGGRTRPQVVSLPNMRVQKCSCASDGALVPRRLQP

Regarding `CC(C)c1ccc(NN2C(C(O)C(C)c3ccccc3)C=CC3C(=O)N(c4ccccc4)C(=O)C32)cc1` (stereo not given), the composite z-score in assay [1] turned out to be 1.28; in assay [2], 1.41; in [3] it was 1.03; in assay [5], 1.09; in assay [6], 1.28; in assay [7], 0.308. Moreover, the composite z-score in assay [8] was 0.838; in [9], 0.18; in assay [10] it was -0.804; in assay [11], -0.377; in assay [13], 0.162; in assay [14] it was 2.61. Besides, the composite z-score in assay [15] was 1.35; in assay [16], 0.474; in assay [17] it was 0.252; in assay [18], 2.01; in assay [19], 2.3; in assay [20], 2.13. Besides, the z-score is 1.77 (inactive) in assay [4] and 1.63 in assay [12].

Regarding `C=CC[C@H](OC(=O)Nc1ccc(SC)cc1)c1ccc(O)c(F)c1`, the composite z-score in assay [1] was 0.983; in assay [2], -0.172; in [3], 0.277; in assay [5], -0.918; in assay [6], -0.786; in assay [7], -0.392. The composite z-score in assay [8] is -0.88; in assay [9], -1.17; in [10] it was 0.536; in assay [11], -0.419; in assay [13] it was -0.722; in assay [14], -0.652. The composite z-score is -0.328 in assay [15]; -0.147 in assay [16]; -0.0709 in assay [17]; -0.267 in [18]; 1.82 in [19]; -0.165 in assay [20]. For the same compound, the z-score was -0.354 (inactive) in [4] and 0.599 in assay [12].

Turning to `CC(C)(C)OC(=O)CC[C@@]1(C(=O)N2CCOCC2)N=C(c2ccc(OCCCO)cc2)O[C@@H]1c1ccccc1CN=[N+]=[N-]`, the composite z-score in assay [1] is 1.23; in assay [2] it was 0.956; in assay [3] it was 1.15; in assay [5], 1.28; in [6], 0.818; in assay [7] it was 0.234. The composite z-score in assay [8] was 0.488; in assay [9], -0.0447; in assay [10], 1.01; in assay [11], 1.46; in assay [13] it was 0.0254; in [14], 2.04. Further, the composite z-score was found to be 0.742 in [15]; 0.281 in [16]; 0.0875 in [17]; 2.13 in assay [18]; 3.31 in [19]; 0.986 in [20]. For the same compound, the z-score in [4] was 0.178 (inactive); in assay [12], 0.265.

Turning to `COc1ccc([Si](C)(C)[C@H]2[C@H](CCO)O[C@@]3(C(=O)N(Cc4ccccc4)c4ccc(NC(=O)[C@H](C)O)cc43)[C@@H]2C)cc1`, the composite z-score was 1.18 in assay [1]; 0.305 in [2]; 0.29 in [3]; 0.139 in [5]; 0.0488 in assay [6]; -0.0574 in assay [7]. The composite z-score in [8] is -0.0813; in assay [9], -0.119; in assay [10] it was 0.209; in assay [11], 1.37; in [13], 0.424; in assay [14], 0.362. For the same compound, the composite z-score was 0.195 in assay [15]; 0.026 in [16]; -0.138 in [17]; 0.514 in assay [18]; 0.795 in assay [19]; 0.627 in assay [20]. The z-score is -2.35 (inactive) in assay [4] and -5.05 in [12].

Take `C=CCC(OC(C)=O)[C@@H]1[C@@H](N(Cc2cccc3ccccc23)C(=O)c2ccc(C)cc2)c2cc(OCCCO)ccc2N1C(=O)Cc1ccc2ccccc2c1` (stereo not given in full): the composite z-score in [1] was -0.542; in assay [2] it was 0.0891; in [3], 0.135; in assay [5] it was -0.123; in assay [6], -0.0662; in [7], 0.13. Moreover, the composite z-score is -0.345 in assay [8]; 0.248 in assay [9]; 1.34 in assay [10]; -0.857 in assay [11]; -0.163 in assay [13]; 1.1 in [14]. For the same compound, the composite z-score in [15] was 0.709; in [16], -0.0718; in assay [17], -0.0553; in assay [18], 0.0588; in assay [19], 0.54; in assay [20], 0.273. The z-score in assay [4] is -1.86 (inactive); in [12], 0.198.

The values are drawn from PubChem BioAssay.
